Each structure is given as a SMILES string. About 83,000 compounds went through this panel and 20% of them were active in at least one assay; those are over-represented in the sample as a whole.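 96-well plates, one dose, 48 hours. Percent growth reported; active if below 10.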 A number with no mark means an inactive call. Active and inactive are the calls of the source.

Among the test systems are DU-145 prostate; K-562 leukemia; MALME-3M melanoma; MDA-MB-231 breast; RXF 393 renal; SF-268 CNS; SF-295 CNS; SF-539 CNS; UACC-257 melanoma; M14 melanoma; HCT-15 colon; HT29 colon; SNB-75 CNS; SNB-19 CNS; U251 CNS; PC-3 prostate; SK-MEL-5 melanoma; UACC-62 melanoma; LOX IMVI melanoma; SK-MEL-28 melanoma.
What all share (assay): NCI-60 one-dose screen, 48 h (100 = growth as untreated, 0 = no growth, -100 = all killed)
What all share (conditions): 10 µM unless noted

Consider `COc1ccc(-c2cc(-c3cccnc3)nc3sc4c(=O)[nH]c(-c5ccc(Cl)cc5)nc4c23)cc1OC`, for which the growth in the assay with DU-145 prostate is 105%; in the assay on K-562 leukemia it was 85.7%; with MALME-3M melanoma it was 115%; in the assay with MDA-MB-231 breast it was 76.7%; in the assay with RXF 393 renal, 103%; in the assay on SF-268 CNS, 93.4%. The growth in the assay with SF-295 CNS is 99.5%; in the assay on SF-539 CNS, 96.1%; with UACC-257 melanoma, 97.5%; with M14 melanoma, 106%; in the assay on HCT-15 colon it was 97%; in the assay with HT29 colon, 96.3%. Also, the growth in the assay on SNB-75 CNS is 87.4%; in the assay with SNB-19 CNS it was 95.9%; with U251 CNS, 82.7%; in the assay with PC-3 prostate it was 90.4%; in the assay on SK-MEL-5 melanoma it was 89.9%; in the assay with UACC-62 melanoma, 90.5%. Further, the figures for the growth with LOX IMVI melanoma and with SK-MEL-28 melanoma were 86% and 102%, respectively.
Turning to `C[C@@H](CO)[C@@H]1CCC=C2CC[C@]3(C)[C@H](CC[C@@H]4[C@@]5(C)CCCNC(C)(C)[C@@H]5CC[C@]43C)[C@H]21`, the growth in the assay on DU-145 prostate is 62.4%; in the assay with K-562 leukemia, -19.9% (active); in the assay on MALME-3M melanoma it was 46.6%; in the assay on MDA-MB-231 breast, 59.9%; with RXF 393 renal, 68%; in the assay on SF-268 CNS, 82.2%. Moreover, the growth in the assay on SF-295 CNS was 93.7%; in the assay on SF-539 CNS, 57.8%; in the assay on UACC-257 melanoma, 30.4%; in the assay with M14 melanoma, 30.9%; in the assay with HCT-15 colon, -5.42% (active); with HT29 colon, 1.93% (active). In addition, the growth in the assay on SNB-75 CNS is 92.3%; in the assay with SNB-19 CNS it was 88.4%; with U251 CNS, 18.8%; in the assay with PC-3 prostate it was 47.1%; in the assay with SK-MEL-5 melanoma, 72.2%; with UACC-62 melanoma it was 80.3%. In addition, the values for the growth in the assay on LOX IMVI melanoma and with SK-MEL-28 melanoma were -52.2% (active) and 70.5%, respectively.
Turning to `N#Cc1nc(-c2ccc(F)cc2)oc1S(=O)(=O)N1CCOCC1`, the growth with DU-145 prostate is 93.8%; with K-562 leukemia, 7.52% (active); in the assay on MALME-3M melanoma it was 1.99% (active); in the assay with MDA-MB-231 breast, 83.2%; in the assay with RXF 393 renal it was -27.8% (active); in the assay on SF-268 CNS it was 114%. The growth with SF-295 CNS is 104%; with SF-539 CNS, 66.7%; with UACC-257 melanoma, 93.9%; with M14 melanoma, 54.2%; in the assay on HCT-15 colon it was -29.9% (active); in the assay on HT29 colon it was 36.5%. In addition, the growth in the assay with SNB-75 CNS was 91.2%; in the assay with SNB-19 CNS it was 95.8%; in the assay on U251 CNS, 98.9%; with PC-3 prostate, 91%; with SK-MEL-5 melanoma, 82.6%; with UACC-62 melanoma, 89.9%. The growth with LOX IMVI melanoma was 8.36% (active); with SK-MEL-28 melanoma it was 85.7%.
For the compound `O=C(O)CCN1C(=O)/C(=C/C(Cl)=C/c2ccccc2)SC1=S`, the growth was 22.2% with DU-145 prostate; 14.5% in the assay on K-562 leukemia; 36.1% in the assay with MALME-3M melanoma; 49.9% with MDA-MB-231 breast; -10.2% (active) in the assay on RXF 393 renal; 26.5% in the assay on SF-268 CNS. For the same compound, the growth is 51.5% in the assay on SF-295 CNS; 10.2% in the assay with SF-539 CNS; 33.3% with UACC-257 melanoma; 10.3% in the assay with M14 melanoma; -50.3% (active) in the assay with HCT-15 colon; 10.1% with HT29 colon. Further, the growth in the assay with SNB-75 CNS was 13.2%; in the assay on SNB-19 CNS it was 34.5%; with U251 CNS, 20.8%; in the assay with PC-3 prostate, 47%; in the assay on SK-MEL-5 melanoma, 38.9%; with UACC-62 melanoma, 16.1%. Also, the values for the growth in the assay with LOX IMVI melanoma and in the assay on SK-MEL-28 melanoma were -32.4% (active) and 13.9%, respectively.
On to `CCCCCCCCCCC(CN(CC)CC)C(O)c1ccccc1` (stereo not given), for which the growth was 29.1% in the assay on DU-145 prostate; -21.2% (active) in the assay on K-562 leukemia; -37.3% (active) with MALME-3M melanoma; 10.1% with MDA-MB-231 breast; -7.14% (active) with RXF 393 renal; 40.5% in the assay with SF-268 CNS. The growth is 36.5% in the assay with SF-295 CNS; 32.1% in the assay with SF-539 CNS; 18.2% in the assay on UACC-257 melanoma; -44.1% (active) in the assay on M14 melanoma; 13.5% with HCT-15 colon; -2.44% (active) with HT29 colon. The growth in the assay on SNB-75 CNS was 49.4%; in the assay with SNB-19 CNS, 51.5%; with U251 CNS, 12.9%; with PC-3 prostate, 25.9%; in the assay with SK-MEL-5 melanoma it was -93.8% (active); in the assay on UACC-62 melanoma, -44.3% (active). Also, the growth in the assay with LOX IMVI melanoma was -82% (active); in the assay on SK-MEL-28 melanoma, -61.6% (active).
As for `O=C1/C(=C\c2ccc3nccnc3c2)SC(=S)N1CCc1ccc(O)cc1`, the growth was 59.6% in the assay on DU-145 prostate; 96.9% in the assay on K-562 leukemia; 75.7% with MALME-3M melanoma; 88.7% in the assay with MDA-MB-231 breast; 93% in the assay on RXF 393 renal; 90.8% with SF-268 CNS. Moreover, the growth in the assay on SF-295 CNS was 105%; with SF-539 CNS, 82.2%; in the assay with UACC-257 melanoma it was 81.9%; in the assay on M14 melanoma, 85.5%; in the assay on HCT-15 colon, 78.3%; with HT29 colon, 112%. Moreover, the growth with SNB-75 CNS was 66%; in the assay with SNB-19 CNS, 94%; in the assay with U251 CNS, 99.3%; in the assay with PC-3 prostate, 89.7%; with SK-MEL-5 melanoma it was 98.7%; in the assay with UACC-62 melanoma, 84.5%. For the same compound, the growth in the assay on LOX IMVI melanoma is 79.4%; in the assay with SK-MEL-28 melanoma, 103%.
As for `O=C(O)c1cn(C2CC2)c2cc(N3CCN(Cc4ccc5ccccc5c4O)CC3)c(F)cc2c1=O`, the growth in the assay on DU-145 prostate was 11.2%; with K-562 leukemia, 62%; in the assay on MALME-3M melanoma, 13.9%; in the assay with MDA-MB-231 breast, 48.4%; with RXF 393 renal, -23.2% (active); in the assay with SF-268 CNS, 57.1%. The growth in the assay with SF-295 CNS is 44.2%; in the assay with SF-539 CNS, -4.68% (active); in the assay on UACC-257 melanoma, 38.5%; with M14 melanoma, 48%; in the assay with HCT-15 colon, 9.69% (active); in the assay with HT29 colon, -32.4% (active). Moreover, the growth in the assay with SNB-75 CNS is -14.4% (active); with SNB-19 CNS it was 78.3%; in the assay with U251 CNS, 45.8%; in the assay with PC-3 prostate, 39.3%; in the assay with SK-MEL-5 melanoma, 61.6%; with UACC-62 melanoma, 38.8%. For the same compound, the growth was 40.1% in the assay on LOX IMVI melanoma and 38.6% in the assay on SK-MEL-28 melanoma.
